Screening results (PubChem BioAssay)
D2 PAM-1: D2 dopamine receptor (human) potentiation; potentiation, % at 10 µM; P14416; 0.34% of 340,000 active; HEK293 T-REx D2, calcium flux, EC20 dopamine potentiation;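 active means potentiation over 3 SD above the plate norm, cut at about 30% in these data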; further: 0% is about no effect
Target sequence (P14416 whole entry, looked up): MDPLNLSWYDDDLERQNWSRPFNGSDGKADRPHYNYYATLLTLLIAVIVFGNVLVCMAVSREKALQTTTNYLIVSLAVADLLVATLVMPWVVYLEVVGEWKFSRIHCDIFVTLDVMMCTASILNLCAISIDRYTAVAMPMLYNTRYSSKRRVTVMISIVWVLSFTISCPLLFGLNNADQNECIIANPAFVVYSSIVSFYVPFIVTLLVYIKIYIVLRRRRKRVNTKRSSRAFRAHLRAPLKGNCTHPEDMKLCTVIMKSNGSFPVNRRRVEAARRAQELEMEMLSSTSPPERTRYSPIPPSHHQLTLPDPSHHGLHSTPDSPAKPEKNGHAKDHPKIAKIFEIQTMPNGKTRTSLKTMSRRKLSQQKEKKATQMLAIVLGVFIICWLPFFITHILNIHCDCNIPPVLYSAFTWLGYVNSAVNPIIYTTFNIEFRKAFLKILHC
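Cells plated with tetracycline inducer and held overnight at 30 C; calcium dye loaded 30–90 min at room temperature; baseline taken, compound added and read 180 s; EC20 dopamine then added and read 180 s.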
D2 PAM-2: potentiates the human D2 dopamine receptor allosterically | potentiation, % (test concentration not listed) | DiscoveRx D2 beta-arrestin cells, luminescence, 90 min; 100% = 57 uM dopamine signal | 0.23% of 360,000 active; in the data active means potentiation above about 50%
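D2 cells co-treated with compound plus 50 nM dopamine (EC20) for 90 min at 37 deg C to detect potentiation. Beta-arrestin recruitment was read as enzyme-fragment luminescence after 1 h at ambient temperature. Full response was set by 57 uM dopamine.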
D2 antagonist: antagonizes the human D2 dopamine receptor; 2% of 340,000 active; AID 485344; P14416; inhibition, % at 10 µM; HEK293 TREx D2 cells, calcium flux, dopamine EC80; in the data active means inhibition above about 30%; inactive means below that, where a call was filed; further: 0% is about no effect
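Calcium flux kinetic readout in an inducible HEK293 TREx D2 line plated overnight at 30 C. After 180 s compound exposure, an EC80 dopamine challenge follows with another 180 s kinetic read to detect antagonism.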
D2 ag-1: agonists of human D2 dopamine receptor; P14416; HEK293 T-REx D2 cells, calcium flux agonist mode; activation, % at 2 µM; 0.53% of 340,000 active; AID 485358;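 active means activation over 3 SD above normal in the single-dose calcium agonist read, cut at about 30% in these data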; further: 0% is about no effect
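HEK293 Trex D2 cells, tetracycline-induced, o/n 30 C 5% CO2; no-wash Ca dye, RT 30–90 min; 10-cycle baseline, 23 nl cpd added, kinetic Ca read 180 s; agonist hits = positive Ca response.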
D2 ag-2: agonists of human D2 dopamine receptor (beta-arrestin); P14416; DiscoveRx PathHunter D2 beta-arrestin, luminescence, 90 min; 100% = 57 uM dopamine signal; activation, % (no concentration beside the values); 0.084% of 360,000 active; AID 624465; in the data active means activation above about 40%
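Agonist mode: compounds alone added to overnight-plated D2 PathHunter cells for 90 min at 37 C, with 57 uM final dopamine (EC100) defining full response. Beta-arrestin recruitment detected by chemiluminescent reagent, read after 1 h at ambient temperature.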
Active calls of the source: *; · = no result given; ! = not active in a repeat. Sampled rows, rich in hits. Any-hit rate of the full collection: about 2.4%.

SMILES	D2 PAM-1	D2 PAM-2	D2 antagonist	D2 ag-1	D2 ag-2
CC(C)Oc1ccc(C2CC(=O)N(c3ccc(N(C)C)cc3)C2=O)cc1 (configuration not stated)	-6	-2	34*	0	-3
c1ccc(SCCOCCN2CCc3ccccc3C2)cc1	-20	-12	75*	0	-7
Fc1ccc(C2=NN(c3ccccc3)C(c3ccco3)C2)cc1 (configuration not stated)	18	-4	-35	-1	-9
CC(C)CC(=O)OCc1cc(=O)n2nc(C3CCCCC3)sc2n1	-5	·	·	0	·
Cc1sc2c(c1C)c(=O)n(-c1cccc(C(F)(F)F)c1)c(=O)n2Cc1ccc(F)cc1	-6	·	·	0	·
COc1cccc(-c2nc(CS(=O)(=O)CC(=O)NC3CC3)c(C)o2)c1	-1	-6	-7	0	-2
COc1ccc(C2Nc3ccccc3C(=O)N2c2ccccc2)cc1CN1CCOCC1 (configuration not stated)	-1	-13	30*	0	4
O=C1C(Cl)=C(NCCCN2CCOCC2)C(=O)c2ccccc21	·	1	·	·	4
COc1cc(/C=N/N(C)C)ccc1OC(=O)c1cccs1	42*	-10	-13	-1	3
CCCOc1ccc(OCCOCCN2CCc3ccccc3C2)cc1	-26	1	31*	14	0
CC1CCCCN1C(=O)c1cc(-c2ccc3c(c2)OCO3)on1 (configuration not stated)	11	-2	-32	0	-4
COC(=O)COc1cccc2c(=O)n(CC(=O)N3CCCc4ccccc43)ccc12	7	-5	31*	0	-5
CC1Cc2ccccc2N1C(=O)CN(C)CC(=O)Nc1ccc(F)cc1 (configuration not stated)	-3	-25	43*	0	-5
Cc1ccccc1C(=O)NCCCNC(=O)c1ccccn1	31*	0	2	-2	-1
COc1ccc(S(=O)(=O)O/N=C2\CCSc3ccc(C)cc32)cc1	3	72*	-4	0	12
COc1ccccc1C(=O)Nc1c(C(=O)N2CCN(c3ccccc3F)CC2)oc2ccccc12	-2	·	·	0	·
CCOc1ccc(N(CC)S(=O)(=O)N2CCCC(C(=O)Nc3cc(Cl)ccc3C)C2)cc1 (configuration not stated)	3	·	·	0	·
COc1ccc(NC(=O)CSCc2cc(=O)c3cc(Cl)ccc3[nH]2)cc1	3	·	·	·	·
CCc1ccc(C2c3c(oc4ccc(F)cc4c3=O)C(=O)N2CCc2ccc(OC)cc2)cc1 (configuration not stated)	2	·	·	0	·
Cc1cccn2c(=O)cc(CSc3nnc(NC(=O)COc4ccc(F)cc4)s3)nc12	·	·	·	0	·
CCOC(=O)CNC(=O)C12CC3CC(C1)CC(c1ccc(C)cc1)(C3)C2	0	-5	2	0	-5
CCC(=O)Nc1cc(C(=O)NCC2CCCN2CC)c(OC)cc1N(C)C (configuration not stated)	-21	-21	73*	1	0
CCC(=O)Nc1ccc(NC(=O)c2ccccc2)nc1	1	-2	32*	0	-1
COc1ccc(OCc2cc(C(=O)N3CCCC(CO)C3)no2)c2ccccc12 (configuration not stated)	-4	74*	4	0	15
COc1cccc(C(=O)NC2CC3CCCC(C2)N3CC(=O)Nc2ccccc2C(F)(F)F)c1 (configuration not stated)	-16	-5	-21	1	1
SMILES	D2 PAM-1	D2 PAM-2	D2 antagonist	D2 ag-1	D2 ag-2
O=C(NCC1CCCO1)c1cc(S(=O)(=O)Nc2ccc(Br)cc2)ccc1Cl (configuration not stated)	3	9	53*	0	2
Cc1ccc(-n2ncc3c(=O)[nH]c(SCC(=O)NCC4CCCO4)nc32)cc1 (configuration not stated)	·	-2	·	·	0
O=C(O)c1ccccc1NS(=O)(=O)c1ccc2ccccc2c1	32*	13	2	-2	-2
CN1CC(=O)N(CC(=O)Nc2ccc(OC(F)(F)F)cc2)c2ccccc2C1=O	2	·	·	0	·
CC/C(=N/Nc1ccc(Cl)cc1)c1cnnc(SC)n1	6	-9	34*	0	-2
OCCC1CN(Cc2cccc(-n3cccn3)c2)CCN1Cc1ccccc1 (configuration not stated)	-22	-25	58*	0	-2
Cc1cccc(N2CCN(CCCNC(=O)Cn3ncc4c([nH]c5ccccc54)c3=O)CC2C)c1 (configuration not stated)	-13	·	·	1	·
N#CC1(c2ccccc2)CCC(NCCc2ccccc2)CC1 (configuration not stated)	-24	-20	46*	3	0
CCN(CC)c1ccc2cc(S(=O)(=O)c3ccc(Cl)cc3)c(=O)oc2c1	5	-1	-76	68*	-3
COc1ccc(CNC(=O)c2ccc3nc(C(C)C)oc3c2)cc1OC	-1	·	·	1	·
CC1(C)CC(=O)c2sc(NS(=O)(=O)c3ccc([N+](=O)[O-])cc3)nc2C1	-5	54*	4	0	-1
CCOC(=O)c1ccc(NC(=O)C2(S(=O)(=O)c3ccc(Cl)cc3)CC2)cc1	-9	·	·	0	·
O=C(N/N=C/c1cccnc1)C1CCCCC1	32*	-6	-19	0	0
CN1C(=O)C(N=Nc2ccccc2C(=O)O)N(C)C1=S (configuration not stated)	3	-8	40*	9	-3
O=C1CC(=O)Nc2cc(S(=O)(=O)Nc3cccc(C(F)(F)F)c3)ccc2N1	1	8	30*	0	2
CCc1ccc(CNc2ncnc3onc(-c4ccc(Cl)cc4)c23)cc1	6	·	·	2	·
O=C(Nc1ccc(F)c(Cl)c1)N1CCC(CN2CCc3ccccc3C2)CC1	-21	·	·	0	·
O=[N+]([O-])c1cc(Cl)ccc1NCCNc1ncc(C(F)(F)F)cc1Cl	-11	8	36*	0	-6
CCOc1ccccc1NC(=O)Cn1c(=O)n(-c2ccc(C)c(C)c2)c(=O)c2c(C)c(C(=O)N(C)C)sc21	6	·	·	-2	·
COc1ccccc1CNC(=O)CCCn1c(=O)c2ccccc2n(Cc2ccccc2C#N)c1=O	5	·	·	1	·
c1ccc(Cc2nnc3sc(-c4cccs4)nn23)cc1	-10	1	73*	-1	-2
COc1ccc(C(=O)Oc2cc(-c3ccc(OC)c(OC)c3)cc(=O)c3c(C)oc(C)c23)cc1	4	·	·	9	·
CCCCN(C)CCCNC(=O)Cn1ncc2c3ccccc3n(Cc3ccccc3F)c2c1=O	-11	·	·	5	·
O=c1[nH]c(C2CCN(S(=O)(=O)c3ccc(C(F)(F)F)cc3)CC2)nc2c1nnn2Cc1cccc(F)c1	0	-13	-12	1	-2
